The source made the active and inactive calls. The calls were made as follows: active = hit-call score of the fitted dose curve at least 0.9, where 1 is the maximum; inactive = score below 0.9.

The nature of this assay: CCTE_Shafer_MEA_acute_per_network_burst_electrodes_number_mean: CCTE's Neural Acute Assay for Mean Number of Electrodes in a Network Burst, Shafer Lab (AID 2284021).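 Also: curves fitted for decreases only so hits reduce electrodes per burst.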 The method in brief: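 Rat primary cortical neurons on 48-well MEAs, DIV 13 or 15, were treated at 0.03-40 uM. Spikes were detected at 8x rms noise and recorded at 37 C. The mean electrodes per network burst in a 40 min exposure recording was expressed as percent change from a 40 min baseline.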
For `Nc1nc(=S)c2[nH]cnc2[nH]1`, the result was inactive.
On the same count and under the same terms, the entry for `CCc1cc(C2=C(C(=O)O)N(c3ccccc3C(F)(F)F)S(=O)(=O)c3ccccc32)cc2c1OCO2` is “inactive”; for `Cc1ccc(-c2cc(C(F)(F)F)nn2-c2ccc(S(N)(=O)=O)cc2)cc1` it is “inactive”.
For the compound `OCC(CO)n1cnc(-c2ccc(F)cc2)c1-c1ccnc(Oc2ccccc2)n1`, the result was inactive.
For the compound `CN(C)C(=O)NC1(c2ccccc2)CCN(CCC[C@]2(c3ccc(Cl)c(Cl)c3)CCCN(C(=O)c3ccccc3)C2)CC1`, the AC50 was 2.99 µM (active).
Take `CN(C)C(=O)NC1(c2ccccc2)CCN(CC[C@@]2(c3ccc(F)c(F)c3)CN(C(=O)c3ccccc3)CCO2)CC1`: the call was inactive.
As for `CCN(CC)CCOc1ccc(C(=C(Cl)c2ccccc2)c2ccccc2)cc1`, the compound was called inactive.
`Cc1c(C)c2c(c(C)c1O)CCC(C)(COc1ccc(CC3SC(=O)NC3=O)cc1)O2` (stereo not drawn): the call was inactive.
In the case of `CN(C)CCCN1c2ccccc2Sc2ccc(Cl)cc21`, the compound was classed as inactive.
On the same count and under the same terms, the entry for `CCCCC(CC)COP(=O)(OCC(CC)CCCC)OCC(CC)CCCC` (stereo not drawn) is “inactive”; for `Cc1cc(SC2=C(O)C[C@@](CCc3ccc(N)cc3)(C(C)C)OC2=O)c(C(C)(C)C)cc1CO` it is “inactive”.
Take `CSc1ccc(Oc2ccc(S(N)(=O)=O)cc2CN(C)C)cc1C`: the compound was called inactive.
Turning to `CCCC(=O)O`, the result was inactive.
As for `CC1=C(C)S(=O)(=O)CCS1(=O)=O`, the result was inactive.
Same read-out and setting: the entry for `O=C1OC(c2ccc(O)cc2)(c2ccc(O)cc2)c2ccccc21` is “inactive”.
Same read-out and setting: the entry for `NC(=Nc1ccccc1)Nc1ccccc1` is “inactive”; for `Oc1ccc(O)cc1` it is “inactive”.
For the compound `O=C(O)CN(CC(=O)O)CC(=O)O`, the outcome was inactive.
Take `c1ccc2occc2c1`: the compound was called inactive.
With `CC(C)COC(=O)CCCCC(=O)OCC(C)C`, the compound was called inactive.
Take `CC(C)NCC(O)c1ccc(O)c(O)c1` (stereo not drawn): the outcome was inactive.
The same measure, in the same setting: with `COC(=O)[C@H]1[C@H]2C[C@@H]3c4[nH]c5cc(OC)ccc5c4CCN3C[C@H]2C[C@@H](OC(=O)c2cc(OC)c(OC)c(OC)c2)[C@@H]1OC` the entry was “inactive”; with `C/C=C/c1ccc(OC)cc1`, “inactive”.
In the case of `Cc1cc(Cc2ccc(N)c(C)c2)ccc1N`, the AC50 was 29.9 µM (active).
Regarding `COc1ccc(OC(F)(F)F)cc1CN[C@H]1CCCN[C@H]1c1ccccc1`, the result was inactive.
In the case of `CC(N)=O`, the compound was called inactive.
`Cc1ccc(C(C)(C)C)c(O)c1`: the call was inactive.
For the compound `O=C(N[C@@H](c1ccccc1)[C@@H]1CCCCN1)c1cccc(C(F)(F)F)c1Cl`, the AC50 was 5 µM (active).

As a reminder, the AC50 is the midpoint of the concentration-response curve, whichever way the signal moves.

Values taken from PubChem BioAssay (EPA / NIEHS).
